Experimental data as given in PubChem BioAssay (NCI).
About 79,000 compounds went through this panel and 15% of them were active in at least one assay; those are over-represented in the sample as a whole. Activity calls are given as the source filed them. Cut-off read from the data, not from the text of the source: active = growth inhibition above about 70%; inactive = the rest.

How the values were obtained:
[1] = NCI Yeast Anticancer Drug Screen. Data for the wt2 strain (AID 169);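 note: 0% = growth of vehicle-treated yeast cultures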; settings: S. cerevisiae wt2 strain growth inhibition, stronger effect = higher value
In short: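 Growth of compound-treated yeast is measured and expressed as inhibition relative to vehicle-only controls.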

[2] = NCI Yeast Anticancer Drug Screen. Data for the mlh1 strain (AID 171);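 note: 0% = growth of vehicle-treated control cultures of the same strain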; settings: S. cerevisiae mlh1 strain growth inhibition, stronger effect = higher value
In short: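 Test agents were incubated with yeast bearing a defined DNA damage repair or cell cycle control alteration; values are growth inhibition normalised to vehicle-treated cultures.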

[3] = NCI Yeast Anticancer Drug Screen. Data for the sgs1 strain (AID 173);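 note: 0% = growth of vehicle-only control cultures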; settings: S. cerevisiae sgs1 mutant, stronger effect = higher value
In short: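 Strain with an altered DNA repair or cell cycle pathway exposed to compound. Growth then measured. Value = inhibition versus vehicle control.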

[4] = NCI Yeast Anticancer Drug Screen. Data for the mlh1 rad18 strain (AID 175); settings: S. cerevisiae mlh1 rad18 strain growth inhibition, stronger effect = higher value
In short: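 A repair-deficient yeast strain is exposed to test compound, and growth is scored relative to vehicle-treated controls.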

[5] = NCI Yeast Anticancer Drug Screen. Data for the rad18 strain (AID 177); settings: S. cerevisiae rad18 mutant growth inhibition, stronger effect = higher value
In short: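 DNA-repair-defective yeast; compound treatment; growth inhibition scored against vehicle.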

[6] = NCI Yeast Anticancer Drug Screen. Data for the rad52 strain (AID 147);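 note: 0% = growth of vehicle-treated control cultures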; settings: S. cerevisiae rad52 mutant growth inhibition, stronger effect = higher value
In short: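 Growth of repair-deficient yeast cells was compared between compound-treated and vehicle-treated cultures to give percent inhibition.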

[7] = NCI Yeast Anticancer Drug Screen. Data for the wt1 strain (AID 149);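 note: 0% = growth of vehicle-treated wt1 cultures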; settings: S. cerevisiae wt1 strain (SPY 50644) growth inhibition, stronger effect = higher value
In short: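 Using yeast strain wt1, compound-induced growth inhibition was determined against vehicle-treated cultures.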

[8] = NCI Yeast Anticancer Drug Screen. Data for the rad50EPP+ strain (AID 151);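 note: 0% = growth of vehicle-treated control cultures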; settings: S. cerevisiae rad50 mutant strain, stronger effect = higher value
In short: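 Measured: growth inhibition of rad50EPP+ yeast. Reference: vehicle-treated controls. Screen uses strains with defined genetic alterations in DNA damage repair or cell cycle control.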

[9] = NCI Yeast Anticancer Drug Screen. Data for the mgt1 strain (AID 153); settings: S. cerevisiae mgt1 mutant growth inhibition, stronger effect = higher value
In short: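 Compounds were applied to mgt1 mutant yeast, and growth was then compared against vehicle-treated control cultures to give percent inhibition.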

[10] = NCI Yeast Anticancer Drug Screen. Data for the rad50 strain (AID 155);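 note: 0% = growth of vehicle-only cultures of the same strain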; settings: S. cerevisiae rad50 strain growth inhibition, stronger effect = higher value
In short: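 Relative growth inhibition (compound vs vehicle) was measured in yeast with a defined repair-gene alteration.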

[11] = NCI Yeast Anticancer Drug Screen. Data for the mec2-1 strain (AID 157); settings: S. cerevisiae mec2-1 strain, stronger effect = higher value
In short: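 Compounds were applied to mec2-1 yeast cells. Their growth was then compared with that of vehicle-treated cultures to give growth inhibition.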

[12] = NCI Yeast Anticancer Drug Screen. Data for the rad14 strain (AID 159);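 note: 0% = growth of vehicle-treated control cultures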; settings: S. cerevisiae rad14 strain growth inhibition, stronger effect = higher value
In short: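 Screen for anticancer potential: a yeast strain altered in DNA damage repair is grown with compound, and reduced growth is quantified against vehicle controls.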

[13] = NCI Yeast Anticancer Drug Screen. Data for the sgs1 mgt1 strain (AID 161);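 note: 0% = growth of cultures given vehicle only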; settings: S. cerevisiae sgs1 mgt1 strain, stronger effect = higher value
In short: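 Growth of a repair-deficient yeast mutant was monitored after compound treatment and expressed as inhibition relative to vehicle-treated cultures.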

[14] = NCI Yeast Anticancer Drug Screen. Data for the CLN2oe strain (AID 163);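 note: 0% = growth of vehicle-only control cultures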; settings: S. cerevisiae CLN2oe strain, stronger effect = higher value
In short: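 Cells of an engineered yeast line with disturbed cell-cycle regulation are treated with compound. Inhibition of growth is then calculated relative to the vehicle-treated reference.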

[15] = NCI Yeast Anticancer Drug Screen. Data for the cln2 rad14 strain (AID 165);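 note: 0% = growth equal to vehicle treated cultures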; settings: S. cerevisiae cln2 rad14 strain, stronger effect = higher value
In short: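 Strain: cln2 rad14 yeast, altered in cell cycle control and DNA damage repair. Read-out: growth inhibition vs vehicle.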

[16] = NCI Yeast Anticancer Drug Screen. Data for the bub3 strain (AID 167); settings: S. cerevisiae bub3 mutant strain, stronger effect = higher value
In short: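 Screening used yeast with an engineered genetic alteration affecting cell cycle control. Compound-exposed cultures were compared with vehicle cultures, and reduced growth was taken as inhibition.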

[17] = at 5.0 µM (retest, dose inferred, filed as 0.5)
[18] = at 50.0 µM (retest, dose inferred, filed as 5.0)

Measured: growth inhibition

Clc1nc(Cl)nc(Nc2cccc3ccccc23)n1
inactive: [1]; at 1.2 µM -12% | [1]; at 3.7 µM 15% | [1]; at 11.0 µM 51% | [2]; at 1.2 µM 27% | [2]; at 3.7 µM 51% | [3]; at 1.2 µM 31% | [3]; at 3.7 µM 47% | [4]; [17] 69% | [5]; at 1.2 µM 11% | [5]; at 3.7 µM 14% | [5]; at 11.0 µM 50%
active: [1]; at 33.0 µM 93% | [1]; at 100.0 µM 98% | [2]; at 11.0 µM 85% | [2]; at 33.0 µM 97% | [2]; at 100.0 µM 98% | [3]; at 11.0 µM 77% | [3]; at 33.0 µM 96% | [3]; at 100.0 µM 98% | [4]; [18] 94% | [4]; at 50.0 µM 80.3% | [5]; at 33.0 µM 91% | [5]; at 100.0 µM 98%

O=[N+]([O-])/C=C/c1cc2ccc3ccccc3c2[nH]1
active: [6]; at 11.0 µM 83% | [6]; at 33.0 µM 88% | [6]; at 100.0 µM 88% | [7]; at 33.0 µM 79% | [7]; at 100.0 µM 93% | [8]; at 1.2 µM 91% | [8]; at 3.7 µM 94% | [8]; at 11.0 µM 94% | [8]; at 33.0 µM 93% | [8]; at 100.0 µM 87% | [9]; at 11.0 µM 81% | [9]; at 33.0 µM 95% | [9]; at 100.0 µM 93% | [10]; at 3.7 µM 70% | [10]; at 11.0 µM 78% | [10]; at 33.0 µM 83% | [10]; [18] 96% | [10]; at 50.0 µM 95.8% | [10]; at 100.0 µM 82% | [11]; at 33.0 µM 88% | [11]; [18] 98% | [11]; at 50.0 µM 98.8% | [11]; at 100.0 µM 93% | [12]; at 33.0 µM 88% | [12]; at 100.0 µM 91% | [13]; [17] 88% | [13]; [18] 97% | [13]; at 50.0 µM 98.7% | [14]; at 100.0 µM 87% | [15]; [18] 83% | [15]; at 50.0 µM 97.2% | [16]; at 33.0 µM 86% | [16]; [18] 96% | [16]; at 50.0 µM 98.8% | [16]; at 100.0 µM 91% | [1]; at 11.0 µM 87% | [1]; at 33.0 µM 95% | [1]; at 100.0 µM 93% | [2]; at 11.0 µM 83% | [2]; at 33.0 µM 93% | [2]; at 100.0 µM 93% | [3]; at 3.7 µM 72% | [3]; at 11.0 µM 89% | [3]; at 33.0 µM 94% | [3]; at 100.0 µM 92% | [4]; [17] 84% | [4]; [18] 94% | [4]; at 50.0 µM 98% | [5]; at 3.7 µM 86% | [5]; at 11.0 µM 90% | [5]; at 33.0 µM 92% | [5]; at 100.0 µM 87%
inactive: [6]; at 1.2 µM 27% | [6]; at 3.7 µM 66% | [7]; at 1.2 µM 9% | [7]; at 3.7 µM 19% | [7]; at 11.0 µM 41% | [9]; at 1.2 µM 15% | [9]; at 3.7 µM 55% | [10]; at 1.2 µM 39% | [10]; [17] 63% | [11]; at 1.2 µM 20% | [11]; at 3.7 µM 33% | [11]; [17] 55% | [11]; at 11.0 µM 63% | [12]; at 1.2 µM 11% | [12]; at 3.7 µM 27% | [12]; at 11.0 µM 62% | [14]; at 1.2 µM 0% | [14]; at 3.7 µM 12% | [14]; at 11.0 µM 31% | [14]; at 33.0 µM 63% | [15]; [17] -6% | [16]; at 1.2 µM 12% | [16]; at 3.7 µM 28% | [16]; [17] 50% | [16]; at 11.0 µM 58% | [1]; at 1.2 µM 26% | [1]; at 3.7 µM 57% | [2]; at 1.2 µM 25% | [2]; at 3.7 µM 50% | [3]; at 1.2 µM 39% | [5]; at 1.2 µM 61%
